In all, about 96,000 compounds went through this assay and about 20,000 (21%) were called active.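 How the source made its calls: active means CYP2C19 inhibition above a set limit at 5 µM in the primary screen (cut at about 50% in these data); inactive means the rest.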 Not all results are given here.
What follows are compounds tested against Cytochrome P450 2C19 (Homo sapiens) (UniProt P33261) (assay: blockers of cytochrome P450 2C19 activity – biochemical, luminescence, ADME assay, primary screen (AID 778;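 further: plate controls were negative control wells for no effect and 2.5 mM tranylcypromine positive control for full effect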)). Details: CYP2C19 Supersomes, luciferin-H EGE luminescence, 30 min; at 5 µM; stronger effect = higher value.
Sequence of Cytochrome P450 2C19 (Homo sapiens) (P33261 whole entry, looked up): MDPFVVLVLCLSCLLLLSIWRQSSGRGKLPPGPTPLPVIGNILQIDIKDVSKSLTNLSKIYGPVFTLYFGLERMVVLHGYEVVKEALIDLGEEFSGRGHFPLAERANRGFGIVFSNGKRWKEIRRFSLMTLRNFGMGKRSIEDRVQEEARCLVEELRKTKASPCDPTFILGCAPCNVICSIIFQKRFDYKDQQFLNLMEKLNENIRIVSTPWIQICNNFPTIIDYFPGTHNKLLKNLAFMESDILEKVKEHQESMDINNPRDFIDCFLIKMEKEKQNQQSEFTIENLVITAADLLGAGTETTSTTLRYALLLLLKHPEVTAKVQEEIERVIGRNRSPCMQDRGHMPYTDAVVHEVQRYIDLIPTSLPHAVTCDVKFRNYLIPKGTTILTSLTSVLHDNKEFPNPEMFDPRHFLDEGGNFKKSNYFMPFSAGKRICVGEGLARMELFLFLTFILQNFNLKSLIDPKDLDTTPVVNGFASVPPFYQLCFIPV

Row | Compound | inhibition
1 | O=C(CNCCO)NC12CC3CC(CC(C3)C1)C2 | 0.8% (inactive)
2 | CC(C)Oc1ccc(C(=O)NC(C)(C)CO)cc1 | 3.7% (inactive)
3 | CCOCCOC(=O)C1=C(C)N(C)C(=O)NC1c1ccccc1F (configuration not stated) | 47.5% (inactive)
4 | Cn1cc([N+](=O)[O-])c(C(=O)Nc2ccc3c(c2)OCCO3)n1 | 43.6% (inactive)
5 | Cc1cccc(C(=O)Nc2ccccc2-c2nnn(CC(=O)Nc3ccc4c(c3)OCCO4)n2)c1 | -12.5% (inactive)
6 | CCOC(=O)c1[nH]c2ccc(OC)cc2c1NC(=O)CCN1CCN(Cc2ccccc2)CC1 | 32.7% (inactive)
7 | CN(C(=O)CSc1nnc(N)s1)c1c(N)n(Cc2ccccc2)c(=O)[nH]c1=O | -3.1% (inactive)
8 | Cc1nc2ccc(S(=O)(=O)NC(C(=O)N3CCCCCC3)C(C)C)cc2s1 (configuration not stated) | 21.2% (inactive)
9 | Cc1nc(C)c(C(=O)Nc2ccc(C)c(F)c2)o1 | -9% (inactive)
10 | COCc1nnc(NC(=O)CS(=O)(=O)Cc2ccccc2)s1 | 1.9% (inactive)
11 | CC12CN(Cc3ccccc3)CC(C)(CN(Cc3ccccc3)C1)C2=NO | 15.1% (inactive)
12 | CC(C)n1c(SCC(=O)Nc2ccccc2N2CCCCC2)nc2c1c(=O)n(C)c(=O)n2C | 40.4% (inactive)
13 | Cc1cccc(-c2noc(-c3ccc(F)cc3)n2)c1 | 32.6% (inactive)
14 | COc1ccc2nc(SCC(=O)Nc3c(C)cc(C)cc3C)[nH]c2c1 | 64.3% (active)
15 | O=C(N/N=C/c1ccc(O)c(O)c1)C1c2ccccc2Oc2ccccc21 | -4.1% (inactive)
16 | Cc1ccc(Cl)cc1NC(=O)COC(=O)C1CCCCC1 | 32.1% (inactive)
17 | C#CCN1C(=O)C(O)(CC(=O)c2cc(OC)ccc2OC)c2ccccc21 (configuration not stated) | 51.5% (active)
18 | COc1ccccc1N(C(=O)Cn1nnc2ccccc21)C(C(=O)NCc1ccco1)c1ccc(C)o1 (configuration not stated) | 68% (active)
19 | COc1ccc(-c2nc(CCNC(=O)c3ccc(Br)o3)cs2)cc1 | 58.8% (active)
20 | CCC(c1nnnn1Cc1ccco1)N(CCc1ccccc1)Cc1cc2cccc(C)c2[nH]c1=O (configuration not stated) | 38.3% (inactive)
21 | CCOC(=O)C1=C(c2ccccc2)N=C2SCC(=O)N2C1c1ccc(O)c(OC)c1 (configuration not stated) | 79.4% (active)
22 | CCOC(=O)C1=C(CN2CCc3ccccc32)NC(=O)NC1c1ccc(Cl)cc1 (configuration not stated) | 26.5% (inactive)
23 | Cc1nc2ccccc2cc1OCc1ccc(F)cc1 | 17.6% (inactive)
24 | Cc1ccc(C(C(=O)NC2CCCCC2)N(C(=O)c2csnn2)C2CC2)o1 (configuration not stated) | 50% (active)
25 | NS(=O)(=O)c1ccc(NS(=O)(=O)/C=C/c2ccccc2)cc1 | 38.8% (inactive)

Row | Compound | inhibition
26 | CN(C(=O)CSc1nnnn1-c1ccccc1)C1CCCCC1 | 71.1% (active)
27 | CN1CCN(S(=O)(=O)c2ccc(NC(=O)C3CCCO3)cc2)CC1 (configuration not stated) | 3.5% (inactive)
28 | Cc1ccc(S(=O)(=O)C(C#N)c2nc3ccccc3nc2N2CCCC2)cc1C (configuration not stated) | 96.8% (active)
29 | CCN1C(=O)/C(=C\N2CCN(c3cccc(Cl)c3)CC2)SC1=S | 13% (inactive)
30 | Cc1[nH]n(-c2ccc([N+](=O)[O-])cc2)c(=O)c1C=NCCN1CCN(C(=O)c2ccccc2F)CC1 | 9.2% (inactive)
31 | O=C(NCCCCO)C(F)(F)C(F)(F)C(F)(F)C(=O)NCCCCO | 9.4% (inactive)
32 | COC(=O)c1ccc(CSc2nc3cc(Cl)ccc3o2)cc1 | -5.7% (inactive)
33 | COc1ccc(Cl)cc1C(=O)NCC#N | -3.6% (inactive)
34 | CNC(=O)CSc1nnnn1-c1ccc(C)cc1C | 49.1% (inactive)
35 | CCCc1cc(=O)[nH]c(SCc2ccc(C#N)cc2)n1 | 65.1% (active)
36 | O=c1c2ccccc2nc2n1C(CSCc1ccccc1)CS2 (configuration not stated) | 63.8% (active)
37 | CCOC(=O)CNC(=O)c1nn(-c2cccc(OC)c2)c(=O)c2ccccc12 | 5.3% (inactive)
38 | COc1ccc(OCC(=O)NCCc2ccc(S(N)(=O)=O)cc2)cc1 | 19.4% (inactive)
39 | N#CCCN1CCN(S(=O)(=O)c2ccc(S(=O)(=O)NC3CC3)cc2)CC1 | -21.3% (inactive)
40 | CCOC(=O)Cc1csc(NC(=O)CSc2nc(C)cc(=O)[nH]2)n1 | 12.8% (inactive)
41 | CCc1nnc(NC(=O)CCC(=O)NCc2ccccc2OC)s1 | -8% (inactive)
42 | O=C(CCC(=O)N1CCN(S(=O)(=O)c2ccccc2)CC1)NC1CCCc2ccccc21 (configuration not stated) | 17.7% (inactive)
43 | Cc1ccc(CS(=O)(=O)CCC(=O)NC2CC2)cc1 | 9.7% (inactive)
44 | Cc1cccc(C)c1-n1c(C)cc(/C=C2\C(=O)NN(c3ccccc3)C2=O)c1C | 36.4% (inactive)
45 | O=C(COc1ccccc1)N1CCc2ccccc2C1 | 87.9% (active)
46 | CC1=CC(C)(C)NC(=S)N1c1ccccc1 | 58.1% (active)
47 | Cc1cc(C)n2nc(C(=O)NC(C)(C)C)nc2n1 | -2.8% (inactive)
48 | O=C(CSC1=Nc2ccccc2C2=NC(CC(=O)NCc3ccco3)C(=O)N12)NCc1ccco1 (configuration not stated) | 10.6% (inactive)
49 | COC(=O)C(C)Oc1ccc2c(-c3cccc([N+](=O)[O-])c3)cc(=O)oc2c1 (configuration not stated) | 28.8% (inactive)
50 | Cc1ccc2c(c1)N(C(=O)CCC(=O)N1CCc3ccccc3C1)CCO2 | 39.4% (inactive)

Row | Compound | inhibition
51 | O=c1[nH]c(-c2ccccc2)c(-c2ccccc2)[nH]1 | 1.3% (inactive)
52 | COC(=O)c1cc(C(=O)OC)cc(N2C(=O)CC(N3CCN(c4ccccc4)CC3)C2=O)c1 (configuration not stated) | 12.1% (inactive)
53 | COc1ccc(N2CCN(C(=O)CSc3ncnc4c3cnn4-c3ccc(OC)cc3)CC2)cc1 | 5.1% (inactive)
54 | OCCCN1c2ccccc2Nc2nnc(-c3ccccc3)cc21 | 39.5% (inactive)
55 | O=C(NCCN1C(=O)C2C3C=CC(C3)C2C1=O)Nc1ccccn1 (configuration not stated) | -10.2% (inactive)
56 | Oc1c(CN2CCN(c3ccc(F)cc3)CC2)cc(Cl)c2cccnc12 | 18.8% (inactive)
57 | CC(=NCC1CCCO1)c1c(O)[nH]c(=O)[nH]c1=O (configuration not stated) | -7.7% (inactive)
58 | O=C(COC(=O)c1ccccc1SCC(=O)NC1CCCCC1)NC1CCCCC1 | 12.2% (inactive)
59 | COCC(=O)Nc1nnc(COc2ccccc2)s1 | -3% (inactive)
60 | CC(Oc1ccc(-c2ccccc2)c(F)c1)c1ccn(S(=O)(=O)c2cccc3ccccc23)n1 (configuration not stated) | 25% (inactive)
61 | Cc1ccc(SCCC(=O)OCC(=O)Nc2ncc(Cl)cc2Cl)cc1 | 24% (inactive)
62 | COc1cc(C(=O)Nc2nccs2)cc(OC)c1OC | 17.9% (inactive)
63 | COCCNC(=O)CN(C(=O)CCC(=O)Nc1cc(C)on1)c1ccc(C)cc1C | 11.8% (inactive)
64 | CCOC(=O)c1ccc(N2C(=O)CC(Sc3nc(O)c(CC)c(=O)[nH]3)C2=O)cc1 (configuration not stated) | -1% (inactive)
65 | Fc1ccccc1CCNc1nnnn1-c1ccccc1 | 73.1% (active)
66 | CCOC(=O)N1CCC(NC(=O)C(C)n2c3ccccc3c3cnn(C)c(=O)c32)CC1 (configuration not stated) | 5.1% (inactive)
67 | CC1CSc2nnc(CCc3ccccc3)n21 (configuration not stated) | 2.1% (inactive)
68 | CC1CCCC(NC(=O)CN2CCN(Cc3ccc(Cl)cc3)C2=O)C1C (configuration not stated) | 18.3% (inactive)
69 | CCOC(=O)c1ccc(-c2ccc(C(=O)Nc3cccnc3)o2)cc1 | 14.1% (inactive)
70 | Cc1nnc(SCC(=O)N2CCc3ccccc32)n1-c1ccccc1 | 3.9% (inactive)
71 | CCOC(=O)CSc1nc2sc3c(c2c(=O)[nH]1)CC(C)(C)OC3 | 67.6% (active)
72 | COc1ccc(S(=O)(=O)NC(CC(=O)NCc2ccccc2OC)c2ccco2)cc1 (configuration not stated) | 38.2% (inactive)
73 | O=C(NCc1ccccn1)c1c(O)c2c([nH]c1=O)CCCC2 | 11.7% (inactive)
74 | COc1ccc(C(=O)Cn2nnc(-c3ccc(N4CCOCC4)cc3)n2)cc1OC | -8.3% (inactive)
75 | CC(=NCc1ccco1)C1=C(O)c2ccccc2C1=O | 81.8% (active)

Row | Compound | inhibition
76 | Cc1oc(-c2ccccc2F)nc1CS(=O)(=O)CC(=O)NCCCN(C)C1CCCCC1 | -10.6% (inactive)
77 | CC1CCCCC1NC(=O)C1CCCN1S(=O)(=O)c1cccc2nsnc12 (configuration not stated) | 69.3% (active)
78 | CCc1ccc(N(CC)c2ncnc3nc[nH]c23)cc1 | 14.9% (inactive)
79 | CCCC(=O)Nc1c(O)c2ccccc2[nH]c1=O | -8.7% (inactive)
80 | CCSc1ncnc2c(C#N)c3n(c12)CCCCC3 | 5.8% (inactive)
81 | N#Cc1c(/N=C/N2CCCC2)oc(-c2ccccc2)c1-c1ccccc1 | 45.7% (inactive)
82 | CC(C)NC(=O)C(=O)N/N=C/c1ccco1 | -7% (inactive)
83 | Cc1nn(-c2ccccc2)c(CC(C)(C)C(=O)O)c1C(=O)O | 7.2% (inactive)
84 | CCOC(=O)c1c(NC(=S)Nc2ccccc2)sc2c1CCN(C)C2 | 26.5% (inactive)
85 | CCOC(=O)c1cccc(NC(=O)CN(c2ccc(C)cc2)S(=O)(=O)c2c(C)noc2C)c1 | 17.3% (inactive)
86 | Cc1ccc(-c2nnn(CC(=O)N(CCO)C(C(=O)NC(C)(C)C)c3ccncc3)n2)cc1 (configuration not stated) | 74% (active)
87 | C=CCn1c(N)cc(=O)nc1SCC(=O)Nc1cccc2ccccc12 | 1% (inactive)
88 | O=C(Oc1ccc(-c2nc(-c3ccccn3)no2)cc1)c1ccccc1 | 99.5% (active)
89 | CCOC(=O)c1sc2nc(CSCC(=O)OCc3ccc(C(=O)OC)o3)[nH]c(=O)c2c1C | 52.7% (active)
90 | CC1C(c2ccccc2)=[N+]([O-])C2(CCCC2)N1O (configuration not stated) | 18.6% (inactive)
91 | CCOC(=O)c1nnn(-c2nonc2-n2cccc2)c1CN1CCOCC1 | 3.7% (inactive)
92 | COc1ccccc1C(=O)N1CCN=C1SCc1cccnc1 | 88.2% (active)
93 | O=C(C1=C(O)C(=O)N(c2ncccn2)C1c1cccs1)c1ccco1 (configuration not stated) | 1.3% (inactive)
94 | Cc1ccc(-n2nc(N)c3c(=O)oc(N(C)C)nc32)cc1 | 17.8% (inactive)
95 | COCCN(C(=O)CCC(=O)Nc1ccccn1)C(C(=O)NCCC(C)C)c1ccc(OC)cc1 (configuration not stated) | 42.4% (inactive)
96 | CCOc1cccc(C(=O)Nc2cnn(Cc3ccccc3)c2)c1 | 8.6% (inactive)
97 | CCCSc1nc2c(c(=O)n(C)c(=O)n2C)n1Cc1ccc(C)cc1 | 17.6% (inactive)
